{"source": "PubChem BioAssay (NCATS)", "note": "Inconclusive results are not listed. Unmarked numbers belong to inactive results. Activity calls are given as the source filed them. The call rests on the fitted dose curve; in most records, active means well fitted inhibition curve with a large enough effect; inconclusive means small, poorly fitted or top-dose-only effect; inactive means no such curve, though single readings can be large or run the other way."}
{"target": "Retinal dehydrogenase 2 (Homo sapiens) (UniProt O94788)", "assay": "qHTS for Inhibitors of the Aldehyde Dehydrogenase Family (ALDH1A2) Confirmation screens (AID 2061314); further: nearly all actives have a fitted effect of over 65% in size; further: potency means the concentration at half of the fitted maximal effect; on activity, negative = inhibition: on the % scale 0 is the no-effect control and ±100 the full control effect", "conditions": "ALDH1A2 enzyme inhibition qHTS confirmation; series mostly up to 45.9 µM; activity, negative = inhibition: at the top concentration", "units": {"activity, negative = inhibition": "%"}}
{"compound": "Cc1noc(Nc2sc3c(c2-c2nc4ccccc4s2)CCNC3)n1", "Potency": "25200 nM (active)"}
{"compound": "Cn1cc(S(=O)(=O)N2CCCCC2)cc1C(=O)Nc1ccc(OC(F)(F)F)cc1", "activity, negative = inhibition": -21}
{"compound": "CCc1c(-c2ccccc2)nc2ccccc2c1C(=O)NC(C)c1ccccc1", "note": "(stereo not given)", "activity, negative = inhibition": -15.2}
{"compound": "COc1ccc(CN2CC(O)CN([S+](=O)([O-])c3ccc(F)cc3)CC2=O)cc1", "note": "(stereo not given)", "activity, negative = inhibition": -22.2}
{"compound": "COc1cccc(-c2nnc(-c3ccccc3NC(=O)c3cccc(C(F)(F)F)c3)o2)c1", "activity, negative = inhibition": -1.27}
{"compound": "COc1ccc(NC(=O)CCc2c(C)nc3c(c2C)c(=O)n(C)c(=O)n3C)cc1OC", "activity, negative = inhibition": 0.614}
{"compound": "CCc1noc(-c2nc(Cc3cccc(F)c3)no2)n1", "outcome": "inactive"}
{"compound": "COc1ccc(N2CCN(C(=O)c3cc(NS(=O)(=O)c4ccc(F)cc4)ccn3)CC2)cc1", "activity, negative = inhibition": -15.3}
{"compound": "COc1ccc(-c2ccc(C(=O)Nc3cccc(C(F)(F)F)c3)cc2)nn1", "activity, negative = inhibition": -12.4}
{"compound": "COC(=O)CSc1ccc2nnc(CCNS(=O)(=O)c3ccccc3)n2n1", "activity, negative = inhibition": -2.36}
{"compound": "Nc1c(-c2ccncc2)cc[nH]c1=O", "Potency": "634 nM (active)"}
{"compound": "Cc1nn(-c2ccc3nnc(C)n3n2)c(C)c1CCC(=O)Nc1ccc(OC(F)(F)F)cc1", "outcome": "inactive"}
{"compound": "COC(=O)c1cc(C)nc2c1c(=O)nc(SCc1cccc(C)c1)n2C1CC1", "activity, negative = inhibition": -20.4}
{"compound": "COc1ccc(N(C)C(=O)c2cn(C)c(=O)c3cc(OC)c(OC)cc23)cc1", "activity, negative = inhibition": -5.06}
{"compound": "COc1ccc(-c2cc(C(=O)NCCc3ccc(OC)c(OC)c3)c3ccccc3n2)cc1", "outcome": "inactive"}
{"compound": "O=C(CN(Cc1cccc2ccccc12)C1CC1)Nc1ccc(N2CCOCC2)cc1", "Potency": "11300 nM (active)"}
{"compound": "O=C(Nc1ccc(O)cc1)c1cccc(S(=O)(=O)N2CCOCC2)c1", "activity, negative = inhibition": -3.2}
{"compound": "COCCn1c(SCc2ccccc2F)nc2c([nH]c3ccccc32)c1=O", "activity, negative = inhibition": -23.4}
{"compound": "Cc1ccc(Cc2nc3ccccc3nc2SCC(=O)Nc2cccc(C(F)(F)F)c2)cc1", "activity, negative = inhibition": -26.5}
{"compound": "O=S(=O)(Nc1ccc(OC(F)(F)F)cc1)c1ccc(N2CCCCS2(=O)=O)cc1", "activity, negative = inhibition": -17.4}
{"compound": "Cc1ccc(S(=O)(=O)N2CCCC(Cn3cnc4cccnc43)C2)cc1C", "note": "(stereo not given)", "activity, negative = inhibition": -6.76}
{"compound": "CN(C)C(=O)c1ccc(-c2cc[nH]c(=O)c2N)cc1", "Potency": "400 nM (active)"}
{"compound": "O=S(=O)(NCCn1cc(-c2cncnc2)nn1)c1ccc(Cl)cc1", "outcome": "inactive; activator"}
{"compound": "Nc1c(-c2ccccc2)cc[nH]c1=O", "Potency": "159 nM (active)"}
{"target": "Retinaldehyde dehydrogenase 3 (Homo sapiens) (UniProt P47895)", "assay": "qHTS for Inhibitors of the Aldehyde Dehydrogenase Family (ALDH1A3) Primary screen (AID 2061315);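 further: plate controls were DMSO vehicle for no effect and reference inhibitor for full effect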", "conditions": "ALDH inhibition qHTS; series mostly up to 56 µM; activity change, negative = inhibition: at the top concentration", "units": {"activity change, negative = inhibition": "%"}}
{"compound": "O=C1COc2cc([S+](=O)([O-])Nc3ccc(Cl)c(Cl)c3)c(Cl)cc2N1", "activity change, negative = inhibition": -0.871}
{"compound": "Cc1noc(Nc2sc3c(c2-c2nc4ccccc4s2)CCNC3)n1", "activity change, negative = inhibition": -7.02}
{"compound": "Nc1c(-c2ccncc2)cc[nH]c1=O", "activity change, negative = inhibition": 0.033}
{"compound": "O=C(CN(Cc1cccc2ccccc12)C1CC1)Nc1ccc(N2CCOCC2)cc1", "activity change, negative = inhibition": -14.3}
{"compound": "CN(C)C(=O)c1ccc(-c2cc[nH]c(=O)c2N)cc1", "activity change, negative = inhibition": -5.17}
{"compound": "Nc1c(-c2ccccc2)cc[nH]c1=O", "activity change, negative = inhibition": -3.86}
